Laboratory results: PubChem BioAssay AID1159580 (chemical genetic matrix, 2015)
About 2,000 (36%) of roughly 5,500 compounds were called active. Inconclusive results (about 18%) are left out. Rule as the data show it: active = normalized growth mostly below about 0.91 (no sharp cut-off); inconclusive = no clear call, values can overlap the other calls; inactive = mostly above about 0.92. This is one part of the list.

Experiment: chemical genetic growth profiling, strain panel (AID 1159580);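 also: tested at 20 µM; growth read once vehicle control cultures reached saturation at 30 °C; 1 = growth at the plate median or of vehicle wells; lower values mean less growth of the strain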
Conditions: S. cerevisiae deletion strains, growth OD
[1] = locus YAL040C, strain CLN3, active compounds read low
[2] = locus YCL061C, strain MRC1 (second series), active compounds read low
[3] = locus YDR363W, strain ESC2, active compounds read low
[4] = locus YER002W, strain NOP16, active compounds read low
[5] = locus YMR307W, strain GAS1, active compounds read low
[6] = locus YNL153C, strain GIM3, active compounds read low
[7] = locus YNL175C, strain NOP13, active compounds read low
[8] = locus YNL197C, strain WHI3, active compounds read low
[9] = locus YNL224C, strain SQS1, active compounds read low
[10] = locus YOR083W, strain WHI5 (second series), active compounds read low
[11] = locus YPL055C, strain LGE1, active compounds read low
[12] = locus YPL241C, strain CIN2, active compounds read low
[13] = locus YAR019C, strain CDC15, active compounds read low
[14] = locus YBL105C, strain PKC1, active compounds read low
[15] = locus YBR135W, strain CKS1, active compounds read low
[16] = locus YBR136W, strain MEC1, active compounds read low
[17] = locus YBR160W, strain CDC28, active compounds read low
[18] = locus YDL017W, strain CDC7, active compounds read low
[19] = locus YDL028C, strain MPS1, active compounds read low
[20] = locus YDL101C, strain DUN1, active compounds read low
[21] = locus YDL108W, strain KIN28, active compounds read low
[22] = locus YDL132W, strain cdc53, active compounds read low
[23] = locus YDL214C, strain PRR2, active compounds read low
[24] = locus YDR052C, strain DBF4, active compounds read low
[25] = locus YDR054C, strain cdc34, active compounds read low
[26] = locus YDR226W, strain ADK1, active compounds read low
[27] = locus YDR477W, strain SNF1, active compounds read low
[28] = locus YER123W, strain YCK3, active compounds read low
[29] = locus YER133W, strain GLC7, active compounds read low
[30] = locus YFL009W, strain cdc4, active compounds read low
[31] = locus YFL029C, strain CAK1, active compounds read low
[32] = locus YFR003C, strain YPI1, active compounds read low
[33] = locus YFR019W, strain FAB1, active compounds read low
[34] = locus YFR028C, strain CDC14, active compounds read low
[35] = locus YGR040W, strain KSS1, active compounds read low
[36] = locus YGR052W, strain FMP48, active compounds read low
[37] = locus YGR092W, strain DBF2, active compounds read low
[38] = locus YHR030C, strain SLT2, active compounds read low
[39] = locus YHR079C, strain IRE1, active compounds read low
[40] = locus YHR082C, strain KSP1, active compounds read low
[41] = locus YHR205W, strain SCH9, active compounds read low
[42] = locus YIL147C, strain SLN1, active compounds read low
[43] = locus YJL095W, strain BCK1, active compounds read low
[44] = locus YJL128C, strain PBS2, active compounds read low
[45] = locus YJL157C, strain FAR1, active compounds read low
[46] = locus YJR016C, strain ILV3, active compounds read low
[47] = locus YJR066W, strain TOR1 (second series), active compounds read low
[48] = locus YJR066W, strain TOR1, active compounds read low
[49] = locus YKL048C, strain ELM1, active compounds read low
[50] = locus YKL067W, strain YNK1, active compounds read low
[51] = locus YKL101W, strain HSL1, active compounds read low
[52] = locus YKL193C, strain SDS22, active compounds read low
[53] = locus YKL203C, strain TOR2, active compounds read low
[54] = locus YLR113W, strain HOG1, active compounds read low
[55] = locus YLR133W, strain CKI1, active compounds read low
[56] = locus YLR403W, strain SFP1, active compounds read low
[57] = locus YML070W, strain DAK1, active compounds read low
[58] = locus YMR001C, strain CDC5, active compounds read low
[59] = locus YMR205C, strain PFK2 (second series), active compounds read low
[60] = locus YMR277W, strain FCP1, active compounds read low
[61] = locus YNL006W, strain LST8, active compounds read low
[62] = locus YNL020C, strain ARK1, active compounds read low
[63] = locus YNL161W, strain CBK1, active compounds read low
[64] = locus YNL183C, strain NPR1, active compounds read low
[65] = locus YNL207W, strain RIO2, active compounds read low
[66] = locus YNL222W, strain SSU72, active compounds read low
[67] = locus YNL307C, strain MCK1 (second series), active compounds read low
[68] = locus YOL078W, strain AVO1, active compounds read low
[69] = locus YOL136C, strain PFK27, active compounds read low
[70] = locus YOR061W, strain CKA2, active compounds read low
[71] = locus YOR119C, strain RIO1, active compounds read low
[72] = locus YOR231W, strain MKK1, active compounds read low
[73] = locus YOR329C, strain SCD5, active compounds read low
[74] = locus YPL031C, strain PHO85, active compounds read low
[75] = locus YPL153C, strain RAD53, active compounds read low
[76] = locus YPL204W, strain HRR25, active compounds read low
[77] = locus YPL209C, strain IPL1, active compounds read low
[78] = locus YPL256C, strain CLN2, active compounds read low
[79] = locus YPR025C, strain CCL1, active compounds read low
[80] = locus YPR106W, strain ISR1, active compounds read low
[81] = locus YPR111W, strain DBF20, active compounds read low
[82] = strain NNK1, active compounds read low
[83] = strain TSCII, active compounds read low

Measured: normalized growth

NC(=O)c1ncn(C2OC(CO)C(O)C2O)n1 (stereo unspecified)
inactive: [1] 1.01 | [2] 1 | [3] 1 | [4] 0.996 | [5] 1.01 | [6] 1.03 | [7] 1.01 | [8] 1.01 | [9] 1.02 | [10] 1.02 | [11] 1

COc1cc2c(CCNC(C)=O)c[nH]c2cc1Cl
inactive: [1] 0.983 | [3] 1.03 | [4] 0.956 | locus YGR078C, strain PAC10, active compounds read low 1.01 | [5] 1.01 | [6] 0.926 | [7] 0.989 | [8] 0.989 | [9] 1 | locus YNL322C, strain KRE1, active compounds read low 0.998 | [10] 1.03 | [12] 0.996

O=S1(=O)N(CCN2CC=C(c3c[nH]c4cc(F)ccc34)CC2)c2cccc3c2N1CCC3
inactive: [1] 0.981 | [2] 0.987 | [3] 0.997 | locus YJR075W, strain HOC1, active compounds read low 1 | [6] 0.851 | [7] 0.987 | [8] 0.994 | [9] 1.02 | [10] 0.958 | [11] 0.951 | [12] 0.977

N#CC(C#N)=Cc1c(-c2ccccc2Cl)[nH]c2ccccc12
active: [38] 0.654 | [54] 0.821 | [78] 0.779
inactive: [13] 0.968 | [14] 0.962 | [15] 0.965 | [16] 0.97 | [17] 0.969 | [18] 0.976 | [19] 0.972 | [20] 0.973 | [21] 0.975 | [22] 0.969 | [23] 0.919 | [24] 0.98 | [25] 0.931 | [26] 0.956 | [27] 0.901 | [28] 0.889 | [29] 0.93 | [30] 0.955 | [31] 0.96 | [32] 0.976 | [33] 0.924 | [34] 0.965 | [35] 0.907 | [36] 0.942 | [37] 0.938 | [39] 0.812 | [40] 0.932 | [41] 0.836 | [42] 0.971 | [43] 0.822 | [44] 0.958 | [45] 0.923 | [46] 0.956 | [47] 0.897 | [48] 0.902 | [49] 0.926 | [50] 0.918 | [51] 0.899 | [52] 0.967 | [53] 0.961 | [55] 0.905 | [56] 0.904 | [57] 0.886 | [58] 0.969 | [59] 0.919 | [60] 0.967 | [61] 0.96 | [62] 0.882 | [63] 0.966 | [64] 0.853 | [65] 0.974 | [66] 0.967 | [67] 0.84 | [68] 0.962 | [69] 0.87 | [70] 0.897 | [71] 1 | [72] 0.867 | [73] 0.968 | [74] 0.907 | [75] 0.905 | [76] 0.884 | [77] 0.973 | [79] 0.961 | [80] 0.954 | [81] 0.927 | [82] 0.959 | [83] 0.964

O=C(Nc1cc(Cl)ccc1O)c1ccccc1CSc1ccc(Cl)cc1
active: [33] 0.753 | [38] 0.29 | [51] 0.633 | [54] 0.52 | [62] 0.689 | [67] 0.565 | [70] 0.603 | [78] 0.551
inactive: [13] 0.977 | [14] 0.984 | [15] 0.985 | [16] 0.98 | [17] 0.979 | [18] 0.986 | [19] 0.985 | [20] 0.989 | [21] 0.981 | [22] 0.988 | [23] 0.823 | [24] 0.983 | [25] 0.979 | [26] 0.976 | [27] 0.8 | [28] 0.749 | [29] 0.839 | [30] 0.981 | [31] 0.977 | [32] 0.979 | [34] 0.986 | [35] 0.794 | [36] 0.685 | [37] 0.571 | [39] 0.683 | [40] 0.652 | [41] 0.785 | [42] 0.981 | [43] 0.502 | [44] 0.922 | [45] 0.783 | [46] 0.987 | [47] 0.765 | [48] 0.647 | [49] 0.888 | [50] 0.835 | [52] 0.988 | [53] 0.784 | [55] 0.776 | [56] 0.763 | [57] 0.714 | [58] 0.981 | [59] 0.851 | [60] 0.983 | [61] 0.98 | [63] 0.97 | [64] 0.689 | [65] 0.97 | [66] 0.983 | [68] 0.986 | [69] 0.753 | [71] 0.861 | [72] 0.699 | [73] 0.975 | [74] 0.738 | [75] 0.747 | [76] 0.731 | [77] 0.981 | [79] 0.979 | [80] 0.979 | [81] 0.954 | [82] 0.961 | [83] 0.981
